Measurements taken from PubChem BioAssay AID445 (National Center for Advancing Translational Sciences (NCATS), 2006).
About 40 (0.04%) of roughly 110,000 compounds were called active. Inconclusive results (about 22%) are left out. Calls come from the whole dose curve; as a rule, active = well fitted curve in the direction sought with a large enough effect in the signal ratio (not every such curve was filed as active); inconclusive = small, poorly fitted or top-dose-only effect, or a change in a side signal; inactive = flat fitted curve, though single readings scatter; the % refers to the signal ratio. The list comes from a sample in which actives are over-represented; it also holds similar structures and randomly drawn compounds.

experiment: IkB Signaling; details: ABC-DLBCL IkBa-CBG/CBR dual luciferase ratio, 4 h; series mostly up to 57.1 µM; IkBa stabilization activation: at the top concentration;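 note: 0% = basal untreated cells and 100% = reference inhibitor full response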
Description: NIH Molecular Libraries Screening Centers Network [MLSCN]
NIH Chemical Genomics Center [NCGC]
Nuclear factor kappa-B (NF-kappa-B) plays an important role in normal B cell development and survival. Diffuse large B cell lymphoma (DLBCL) is the most commonly observed type of non-Hodgkin's lymphoma. Gene expression analysis has identified an activated B cell-like subtype of DLBCL (ABC-DLBCL) which expresses known NF-kappa-B target genes. […] However, targets upstream of IKK have been largely unexplored and so nodes upstream of IKK in the NF-kappa-B pathway remain untested due to the lack of chemical probes.
A cell-sensor assay for I-kappa-B-alpha stabilization was developed with NIH investigator Dr. R. Eric Davis in Dr. Louis M. Staudt's laboratory. The assay uses green (CBG68) and red (CBR) emitting beetle luciferases [Chroma-Glo(TM) developed by Promega Corp.] where the green luciferase is fused to I-kappa-B-alpha and the red luciferase is present in its native state. Both luciferase genes are stably present in the OCI-Ly3 human ABC DLBCL cell line, but their expression is under the control of tetracycline-inducible promoters. Following the addition of doxycycline to induce expression of the luciferases, the green luminescence in control cultures rises only slowly because the CBG fusion partner I-kappa-B-alpha is targeted by IKK activity for rapid degradation. In contrast, green luminescence rises rapidly in the presence of proteasome inhibitors or IKK inhibitors. The rise in red luminescence of CBR is not affected by proteasome or IKK inhibitors, and serves as normalization for cell number and nonspecific effects. Compounds were screened as a concentration-titration series that ranged from 57 uM to 0.7 nM.
NCGC Assay Protocol Summary:
Cells were seeded in 1536-well plates at 5000 cells/3ul in IMDM medium containing 0.5% FBS, w/o phenol red, L-glutamine, 25 mM HEPES, 3 mg/ml sodium bicarbonate. After centrifugation for 1 min. at 1000 rpm, 23 nl of compounds or DMSO were delivered to each well using a pin tool. Then 1ul 80ng/ml doxycycline was dispensed into white solid 1536-well plates and the plates were incubated at 37C/5% C02 in a cell incubator for 4 hrs. Then 4 ul Chroma-Glo luminescent substrate mix (Promega) was added to each well. The plate was incubated at R.T. for 10-15 min. The plates were measured on a ViewLux plate reader for green luminescence (540/20 nm filter) and red luminescence (618/8 nm filter). The green and red luminescent signals were corrected for red and green luminescence filter overlap using previously determined filter calibration constants (determined using the procedure outlined in the Promega Technical Manual). The %Activity was determined from the ratio of corrected green/red luminescent values. Green luminescent and ratio %Activity was determined by normalizing to the difference in signal between basal cells (0% Activity) and cells incubated with 10 uM of the proteasome inhibitor MG-132 (100% Activity). Red luminescent %Activity was normalized to the difference between red luminesence in basal cells (0%Activity) and zero luminescence (-100% Activity).
Concentration-response curves were fitted to the signals arising from the green luminescence (I-kappa-B-alpha-luciferase fusion; IkB-luc) and the red luminescence (unfused luciferase; luc) as well as the calculated ratio. The concentration-effect curves were then classified based on curve quality (r2), response magnitude and degree of measured activity. Compounds were then categorized based on their concentration-response curves for all three datasets (Ikb-luc, luc and ratio).
Keywords: IKK, I-kappa-B, IkB, IkBa, cytotoxicity, luminescence, MLSMR, MLSCN, NIH Roadmap, qHTS, NCGC

SMILES | IkBa stabilization activation
Cc1ccc(NC(=O)Cn2nnc3sc4c(c3c2=O)CCC(C)C4)cc1 (centres undefined) | -2.75% (inactive)
CCCCC(=O)OC1=CN(Cc2ccccc2)S(=O)(=O)c2ccccc21 | 1.1% (inactive)
O=C(c1ccc2c(c1)N(Cc1ccccc1F)C(=O)c1ccccc1S2(=O)=O)N1CCOCC1 | -0.457% (inactive)
CCCOC(=O)Cc1c(O)c2ccccc2[nH]c1=O | 0.442% (inactive)
COc1ccc(CNc2nc(-c3ccccc3)nn2C(=O)c2ccccc2OC)cc1 | 0.945% (inactive)
CSc1cccc(NC(=O)CN2C(=O)CCc3cc(S(=O)(=O)N4CCCCC4)ccc32)c1 | 3.58% (inactive)
Cc1ccc(CNC(=O)CSC2=Nc3ccccc3C3=NC(C)C(=O)N23)cc1 (centres undefined) | 0.839% (inactive)
CCOc1ccc(-c2cc3nc(C4CCN(C(=O)OC(C)(C)C)CC4)c(C(=O)Nc4ccc(C(=O)OC)cc4)cn3n2)cc1 | -0.305% (inactive)
CCN1CCN(CCCNC(=O)c2cnn(-c3ccc(C)cc3C)c2C2CCN(C(=O)OC(C)(C)C)CC2)CC1 | 1.54% (inactive)
Cc1ccc2nc(-c3ccc(C)c(NC(=O)Cc4ccccc4)c3)oc2c1 | -2.33% (inactive)
CCOC(=O)c1scc(-c2ccc(C)cc2)c1S(=O)(=O)Nc1cc(C)ccc1C | 0.745% (inactive)
O=C(Nc1ccc(-c2nc3cc(NC(=O)c4ccccc4Cl)ccc3o2)cc1)c1ccccc1Cl | 4.54% (inactive)
COC(=O)c1c(NC(=O)c2cc(=O)c3c(C)cc(C)cc3o2)sc2c1CCCC2 | -1.94% (inactive)
COC(=O)c1cc2occc2n1Cc1nc(-c2ccccc2C)oc1C | -1.31% (inactive)
O=c1cc(-c2ccccc2)n2c(SCc3ccccc3)nnc2[nH]1 | 49.6% (inactive)
COCC(C)NS(=O)(=O)c1ccc(N2CCCCS2(=O)=O)cc1 (centres undefined) | -0.0651% (inactive)
COC(=O)c1ccccc1NC(=O)c1ccc(COc2ccccc2Cl)o1 | -2.65% (inactive)
Cc1ccc(Cl)cc1N1CCN(C(=O)c2cn(C)c3ccc(S(=O)(=O)N(C)C4CCCCC4)cc3c2=O)CC1 | -0.507% (inactive)
CCc1nn(CC(=O)Nc2cc(C)cc(C)c2)c(=O)c2cc3sccc3n12 | -1.09% (inactive)
CCOc1ccc(OCC)c(Nc2nc3ccccc3n3nnnc23)c1 | 1.77% (inactive)
COc1ccc(N2CCN(C(=O)c3ccc4c(Cl)c5c(nc4c3)CCCC5)CC2)cc1 | 0.102% (inactive)
Cc1cc(OC(C)C(=O)Nc2sc3c(c2C(N)=O)CCCC3)ccc1Cl (centres undefined) | -3.34% (inactive)
COc1cccc(CNC(=O)CCC(=O)N2CC3CCCN3c3ccccc32)c1 (centres undefined) | 1.48% (inactive)
COC(=O)C1=C(c2ccccc2)c2ccccc2S(=O)(=O)N1CC(=O)Nc1ccccc1C(F)(F)F | -1.32% (inactive)
COc1ccc(NC(=O)C2CCCN(S(=O)(=O)c3cccc4nonc34)C2)cc1Cl (centres undefined) | 1.73% (inactive)

SMILES | IkBa stabilization activation
COc1ccc(-c2nc3c4ccccc4n(CC(=O)Nc4ccc(C(C)=O)cc4)c(=O)n3n2)cc1 | -0.837% (inactive)
Cc1ccc(NC2=C(c3ccc(C(F)(F)F)cc3)C(=O)c3ccccc32)cc1F | 6.11% (inactive)
COc1cc(NC(=O)C2=CC(c3ccco3)=NS(=O)(=O)N2C)cc(OC)c1OC | 1.1% (inactive)
CN(C)CCN(Cc1ccccc1)S(=O)(=O)c1csc(C(N)=O)c1 | -0.756% (inactive)
Cc1ccccc1-c1nc(CS(=O)(=O)CC(=O)NC(C)c2ccccc2)c(C)o1 (centres undefined) | -1.28% (inactive)
Cc1cc(OCC(=O)NCC2(N(C)C)CCCCC2)cc(C)c1Cl | 1.43% (inactive)
COc1ccc(C2NC(=O)N(C)C3=C2C(=O)N(c2ccc(C(=O)O)cc2)C3)cc1 (centres undefined) | -0.8% (inactive)
CCN(CC)CCNC(=O)CN1N=C(c2ccc(OC)cc2)CCC1=O | -1.9% (inactive)
O=C(NC1CC(=O)N(c2ccc(F)cc2)C1)c1cccs1 (centres undefined) | 0.355% (inactive)
CCc1ccccc1NC(=O)c1ccc2c(c1)CCN2S(C)(=O)=O | 1.19% (inactive)
CC1=C(c2ccc(C)c(C)c2)S(=O)(=O)NC1=NCc1ccccc1Cl | 1.34% (inactive)
COc1ccc(CNS(=O)(=O)c2ccc(-c3cnc(C4CC4)o3)cc2)cc1 | -0.844% (inactive)
CC(NC(=O)CCc1cn(Cc2ccccc2Cl)c2ccccc12)c1ccccc1 (centres undefined) | 2.65% (inactive)
CCCNC(=O)C(CC)n1nc(CC)n2c(cc3oc(C)cc32)c1=O (centres undefined) | -2.46% (inactive)
Cc1cc(C)cc(NS(=O)(=O)c2ccc3[nH]cc(C(=O)N4CCCCC4)c(=O)c3c2)c1 | 2.33% (inactive)
COc1ccc(C)cc1NC(=O)C(=O)NCCc1sc(-c2cccc(C)c2)nc1C | -0.998% (inactive)
Cc1c(-c2nc(-c3ccc4c(c3)OCO4)no2)nnn1-c1ccc(Br)cc1F | -3.96% (inactive)
CCCCNC(=O)c1ccc2c(c1)NC(=O)C(C(C)C)N2 (centres undefined) | -0.449% (inactive)
Cc1ccc2sc(N(Cc3cccnc3)C(=O)C3COc4ccccc4O3)nc2c1C (centres undefined) | -0.437% (inactive)
Cc1ccc2oc(=O)c3cnn(CC(=O)NCc4ccccc4Cl)c3c2c1 | 0.266% (inactive)
CCN(CC)c1ccc(NC(=O)Cn2nc3c(cc2=O)CCCC3)c(C)c1 | 2.3% (inactive)
Cn1c(=O)oc2cc(S(=O)(=O)CCC(=O)NCCc3ccc(Cl)cc3)ccc21 | -1.07% (inactive)
COC(=O)c1ccc(NC(=O)CCc2c(C)nn(-c3ccc(N4CCCC4)nn3)c2C)cc1 | 1.12% (inactive)
Cc1ccccc1CN1CCC(CNC(=O)c2c(C)oc3ncnc(N4CCCCC4)c23)CC1 | 0.0466% (inactive)
